The list is not random: actives were taken first. Their share in the collection is about 13%.
LASV entry inh: blocks Lassa virus binding to or entry into cells; 1.2% of 300,000 active; Potency, µM (series often up to 37.9 µM), most hits filed as inhibitors; Lassa virus pseudotype entry inhibition, cell reporter; AID 540256; calls by dose curve; tested in HEK293 cells; note: nearly all actives have a fitted effect of over 50% in size
Shiga toxin inh: Shiga toxin inhibition; Vero cells, Shiga toxin protein synthesis inhibition reporter; inhibition, % at 38.7 µM; 9.2% of 290,000 active; AID 2315; in the data active = inhibition mostly above about 28%, no sharp cut-off; inactive = mostly below about 43%
FMDV inh: antivirals against foot and mouth disease virus. 1.2% of 410,000 active. AID 1159524. Potency, µM (titrated, usually from 57.9 µM), actives largely listed as inhibitors. FMDV antiviral cell-based qHTS; calls by dose curve; tested in HEK293T cells; note: read-out not given here; nearly all actives have a fitted effect of over 45% in size
MARV entry inh: Marburg virus entry inhibition. 1.8% of 300,000 active. Potency, µM (highest dose often 37.8 µM), actives largely listed as inhibitors. Marburg virus pseudotyped entry inhibition, cell reporter; calls by dose curve; tested in HEK293 cells
CHX counter: counter-screen for Shiga toxin inhibitors: cycloheximide protein synthesis inhibition; cell reporter, cycloheximide protein synthesis inhibition counterscreen; max response, %; 12% of 300,000 active; AID 2314; in the data active = max response mostly above about 13%, no sharp cut-off; inactive = mostly below about 14%; note: read at 38.3 µM for the half of the compounds with a filed dose
HCV inhibitor: HCV inhibition; Huh7.5.1 HCVcc-Cre infection, luciferase reporter, 44 h; Potency, µM (series often up to 41.8 µM), most hits filed as inhibitors; 3.4% of 340,000 active; active = well fitted inhibition curve with a large enough effect; inconclusive = small, poorly fitted or top-dose-only effect, or another doubt; inactive = no such curve, though single readings can be large or run the other way
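Infectious HCVcc-Cre (~0.5 moi) was added to cells just after compound, with cells seeded 4 h earlier at 1,000 per well. Luciferase activity after 44 h culture reported infection; substrate was incubated 15 min at room temperature before reading.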
Numbers stand for hits; n = inactive; u = inconclusive; x = no result given; ! = not active in a repeat.

SMILES	LASV entry inh	Shiga toxin inh	FMDV inh	MARV entry inh	CHX counter	HCV inhibitor
COc1ccc(Cl)cc1NC(=O)c1cc(-c2cc(C)ccc2O)n[nH]1	n	n	n	n	n	n
CS(=O)(=O)N(CC(=O)N1CCc2ccccc2C1)c1cccc(F)c1	n	n	n	n	n	n
CCN(CC)S(=O)(=O)c1cccc(C(=O)OCC(=O)NC(C)c2ccccc2)c1 (stereo not given)	n	n	n	n	n	n
Oc1cccc(/C=N/NC(=S)Nc2cccnc2)c1O	21µM	45	n	u	30	u
O=[N+]([O-])c1cccc(NC(=S)Nc2nc(-c3ccccc3Cl)cs2)c1	u	75	n	u	33	8.9µM
COc1ccc(-c2noc(CCC(=O)NC3CCCCCC3)n2)cc1	x	n	n	x	n	n
O=C(c1ccc(Cl)cc1)N1CCC(c2nc(-c3cccs3)no2)CC1	n	n	n	n	n	x
COc1ccc(Nc2ncnc3sccc23)c(OC)c1	n	n	n	n	n	n
O=C(O)c1c[nH]c2ccc(F)cc2c1=O	n	n	n	n	n	n
O=C(CN1C2=NCCCN2c2ccccc21)c1ccc2c(c1)OCO2	u	n	x	u	n	11.2µM
O=C(NCc1ccco1)C(=O)NCc1ccccc1Cl	n	n	n	n	30	n
CCCCCCCCCc1conc1C(=O)/C=C/c1oc2c(c1C)CCC(C)C2 (stereo not given)	x	x	n	x	x	x
O=C(NC12CC3CC(CC(C3)C1)C2)N1CCN(c2nc(-c3ccccc3)cs2)CC1	u	n	25.1µM	u	n	n
COc1cc2c(C#CCCCO)c(-c3ccc(C#N)cc3)oc(=O)c2cc1OC	x	x	n	x	x	n
CC(C)(C)Nc1nc(Cl)nc(NC2CCCCC2)n1	n	n	n	n	n	n
Cc1ccccc1/C=N/N=C1/NC(=O)CCS1	n	92	n	n	40	n
CCOc1ccc(N2Nc3n[nH]c(N)c3N2)cc1	u	50	n	n	25	u
O=C(CSCc1ccccc1Cl)NNC(=S)Nc1ccccc1	n	n	n	n	11	n
CCCC(=O)Nc1ccc(C(=O)/C=C/c2ccc(SC)cc2)cc1	u	n	n	u	n	11µM
O=C(Cc1c(F)cccc1Cl)NCC1CCCO1 (stereo not given)	n	n	x	n	n	n
O=C(NCc1ccco1)c1ccc2c(c1)N(Cc1ccc(Cl)cc1)CCS2	u	44.6	n	u	8.3	10µM
Oc1ccccc1C1=Nc2ccccc2N=C(c2ccco2)C1	u	n	n	u	13	n
COc1ccccc1CCn1cnc(Cc2cccc(F)c2)c1C(C)C	x	x	22.4µM	x	x	x
COc1cc2c(cc1OC)C(c1cccc([N+](=O)[O-])c1)NC(=O)C2 (stereo not given)	n	n	n	u	n	n
CN1CCN(S(=O)(=O)c2cccc(C(=O)Nc3sc4c(c3-c3nc5ccccc5[nH]3)CCCC4)c2)CC1	n	n	n	16.4µM	n	3.55µM
SMILES	LASV entry inh	Shiga toxin inh	FMDV inh	MARV entry inh	CHX counter	HCV inhibitor
COc1ccc(OCC(O)CNC(=O)Nc2ccc(C(C)(C)C)cc2)cc1 (stereo not given)	x	n	n	x	n	n
COc1ccc(NC(=O)CN(C)C(=O)c2ccc3ccccc3n2)cc1	n	x	n	n	x	n
COc1ccc(NC(=S)N(CCc2c(C)[nH]c3ccccc23)Cc2ccco2)cc1	u	n	n	13µM	n	n
CCOc1ccc(S(=O)(=O)NC(C)(C)C)cc1-c1nc2c(C(C)(C)C)nn(C)c2c(=O)[nH]1	21µM	n	x	u	n	7.1µM
Cc1ccc(CNc2ncnc3c2cnn3-c2ccccc2)cc1	n	n	n	n	n	n
CCn1c(C)nc2cc(C(=O)OC(C(F)(F)C(F)F)C(F)(F)C(F)F)ccc21	u	70	n	14µM	45	u
CCC(=O)Nc1c2c(nn1-c1ccc(C)cc1C)CSC2	n	n	n	n	n	n
CCn1nc(C(=O)Nc2ccccc2N2CCCC2)c2ccccc2c1=O	u	x	u	u	x	10µM
CCOC(=O)c1ccc(NC(=O)C2CCN(S(=O)(=O)CC)CC2)cc1	n	n	n	n	n	n
Fc1ccc(NC(=S)Nc2ccc(F)c(Cl)c2)cc1Cl	n	n	u	n	n	u
COc1ccc(CC(=O)NCCN2CCCC2)cc1	n	n	n	n	n	n
CN(C)n1cccc1/C=C(\C#N)S(=O)(=O)c1ccc(Cl)cc1	n	n	n	n	n	n
CC(C)=C1C(=O)NN(c2ccc(F)c(Cl)c2)C1=O	n	n	n	n	n	x
CC(=O)NNc1ncnc2c1cnn2-c1ccc(C)c(C)c1	n	64.7	n	n	56.2	n
Cc1cccc(NC(=O)Cn2nnc(-c3nc(-c4ccncc4)no3)c2N)c1	u	x	n	x	x	x
c1ccc2c(c1)oc1c(N3CCN(Cc4ccc5c(c4)OCO5)CC3)ncnc12	u	98	n	u	36	u
CCCOc1ccc(-c2nnc(-c3ccncc3)o2)cc1	n	84	n	n	21	11µM
Cc1nc2c(C(=O)N3CCN(C)CC3)cnn2c(C)c1Cc1ccc(Cl)cc1	n	n	n	n	n	n
O=c1c(-c2ccccc2)coc2cc(O)cc(O)c12	x	x	n	x	x	x
CCOC(=O)NC(=O)/C(C#N)=N\Nc1ccc(Cl)cc1	n	n	n	n	n	n
COc1ccc2oc(=O)c(C(=O)Nc3ccc(C(=O)O)cc3)cc2c1	n	x	n	x	x	x
N#Cc1ccccc1CSc1nc2ccc(NC(=O)c3ccccc3C(=O)O)cc2s1	u	79.4	n	u	27.3	n
COc1ccc(/C(C)=N/Nc2ccc(C(=O)O)cc2)cc1OC	u	n	n	u	41	n
CCCN(C(=O)CCn1cnc2onc(-c3ccc(F)cc3)c2c1=O)c1ccccc1C	n	x	n	x	x	x
Cc1ccc(NC(=O)C2C3/C=C\CCCCC32)cc1 (stereo not given)	n	n	n	n	12	n
SMILES	LASV entry inh	Shiga toxin inh	FMDV inh	MARV entry inh	CHX counter	HCV inhibitor
CCOC(=O)c1c(C)[nH]c(C)c1C(=O)COC(=O)CSc1ccc(C)cc1	x	x	n	x	x	n
CCOc1ccc(C(=O)Nc2cccc([N+](=O)[O-])c2)cc1Br	n	n	n	u	20	7.1µM
CCCCN1CC(COCc2ccccc2)Oc2cccc(Oc3ccccc3)c2S1(=O)=O (stereo not given)	u	x	n	x	x	2.51µM
O=C(NC1CCCCC1)N1CCN(c2nc(-c3ccccc3)cs2)CC1	n	n	u	u	n	10µM
Cc1cccc2c1-c1sc(C(=O)N(C)c3cccc(Cl)c3)cc1CO2	x	x	n	n	x	x
COc1ccc(/C=C\c2nc(=O)c3ccccc3o2)cc1	u	135	u	u	60	n
O=C(c1cccs1)N1CCCc2ccccc21	n	n	n	n	n	u
CC(=O)c1ccc(N=Nc2ccc(N(C)C)cc2)cc1	u	97.4	u	u	40.8	n
Cc1c(NC(=O)Nc2cccs2)cccc1[N+](=O)[O-]	x	n	n	x	12.2	u

Bioassay records as filed in PubChem.
